The list is not random: actives were taken first. Their share in the collection is about 4.1%.
hcDAF-12 act = H. contortus DAF-12 nuclear receptor activators, primary screen, cell-based, luminescence, HEK293, lit1-tk-luc reporter | HEK293 hcDAF-12 lit1-tk-luc reporter; 0% DMSO, 100% Δ7-dafachronic acid | activation, % at 6.8 µM | 370,000 compounds, 1.4% hits | AID 652067, 2013;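 active = activation above the mean of all tested compounds plus 3 SD, cut at about 5.5% in these data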;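 also: 100% = response to 3 µM Δ7-dafachronic acid high control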
DAX1 inh-1 = DAX1 (NR0B1) inhibitors on StAR promoter, primary screen, cell-based, luminescence, SF-1 (NR5A1), full-length DAX-1 | inhibition, % at 6.8 µM | AID 652010, 2013 | 370,000 compounds, 1.1% hits | HEK293T StAR-luciferase reporter, SF-1/DAX-1 repression relief;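 active = inhibition above the mean over all tested compounds plus 3 SD, cut at about 3.6% in these data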;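 also: 0% = DAX-1 cells with DMSO and 100% = cells lacking DAX-1 with DMSO; higher inhibition means more luminescence from relief of DAX-1 repression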
ssDAF-12 act = S. stercoralis DAF-12 nuclear receptor activators, primary screen, cell-based, luminescence, HEK293, GRIP1 co-expression, lit1-tk-luc; Nuclear hormone receptor DAF-12 (Strongyloides stercoralis); HEK293 ssDAF-12/GRIP1 lit1-tk-luc reporter; % of 3 µM dafachronic acid response; activation, % at 6.8 µM; 370,000 compounds, 1% hits; AID 652126, 2013;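 active = activation above the mean over all tested compounds plus 3 SD, cut at about 0.9% in these data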;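 also: 0% = DMSO-only wells and 100% = 3 µM delta7-dafachronic acid wells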
hgDAF12 agonist = H. glycines DAF-12 receptor agonists, primary screen, cell-based, luminescence, HEK293, GAL4 fusion, UAS-luciferase; Nuclear hormone receptor DAF-12 (Heterodera glycines), GAL4 fusion; HEK293 GAL4-hgDAF12 UAS-luciferase reporter, agonist luminescence; normalized to butyrate control; activation, % at 6.8 µM; 370,000 compounds, 1.8% hits; AID 687014, 2013;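 active = activation above a cutoff set at the mean of all screened compounds plus 3 SD, cut at about 10% in these data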;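 also: 0% = DMSO wells and 100% = sodium butyrate wells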
DAX1 inh-2 = DAX1 (NR0B1) inhibitors, primary screen, cell-based, HEK293, Gal4-DAX1, luciferase luminescence | Nuclear receptor subfamily 0 group B member 1 (Homo sapiens), P51843 | HEK293 Gal4-DAX1 luciferase reporter | inhibition, % at 6.75 µM | 340,000 compounds, 0.99% hits | AID 504766, 2011;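 active = inhibition above the mean over all tested compounds plus 3 SD, cut at about 4.2% in these data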;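 also: 0% = DAX1-transfected cells with DMSO and 100% = empty-vector control cells with DMSO; inhibition shows as a rise in luminescence from relieved DAX1 repression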
Target sequence (P51843 207-470 limits assumed): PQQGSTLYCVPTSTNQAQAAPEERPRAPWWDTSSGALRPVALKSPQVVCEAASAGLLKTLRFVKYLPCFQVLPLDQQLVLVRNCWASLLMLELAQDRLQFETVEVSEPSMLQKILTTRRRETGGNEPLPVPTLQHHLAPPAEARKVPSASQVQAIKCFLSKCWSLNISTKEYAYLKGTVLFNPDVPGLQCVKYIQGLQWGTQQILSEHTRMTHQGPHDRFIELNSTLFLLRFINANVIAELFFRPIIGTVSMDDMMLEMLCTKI
Starred values were filed as active, the others as inactive; . = no result given.

SMILES	hcDAF-12 act	DAX1 inh-1	ssDAF-12 act	hgDAF12 agonist	DAX1 inh-2
CC(C)NC(=O)N[C@H]1C[C@@H]2O[C@H](CO)CC[C@@H]2O[C@@H]1CCc1ccc(-c2ccccc2F)cc1	-0.2	-0.4	-0.6	-0.6	.
O=C(N/N=C/c1cn(-c2ccccc2)nc1-c1ccc2c(c1)OCCO2)c1ccncc1	-0.7	1.5	-0.7	10.5*	0.1
CCCC(=O)OC[C@H]1CN(C2CCCC2)S(=O)(=O)c2c(Oc3ccccc3)cccc2O1	-0.7	-0.5	-1.1	-0.3	.
Cc1cccc(N(C(=O)CCC(=O)Nc2cc(C)on2)C(C(=O)NC2CCCC2)c2ccc(C)o2)c1 (centres undefined)	-1.0	1.0	2.2*	3.8	-1.0
Cc1ccc(NC2=CC(=O)CC(c3ccco3)C2)c(N)c1 (centres undefined)	4.3	3.6	1.6*	10.6*	2.8
COc1ccc(S(=O)(=O)Nc2c(C(=O)O)[nH]c3ccccc23)cc1	5.1	0.2	0.4	2.3	0.5
Cc1ccccc1-c1cc(=O)c2c(O)cccc2o1	-0.4	-0.3	-0.9	2.9	-1.3
CCCN(CC1CC1)c1c2c(nc3ncnn13)CCCC2	-3.4	-0.8	-0.9	0.0	.
COc1cc(CNc2cccc(F)c2)cc(Br)c1O	2.4	-0.3	1.5*	1.2	0.0
CCc1ccc(N(CC(=O)N2CCOCC2)S(C)(=O)=O)cc1	-0.3	0.0	-0.9	-3.2	6.7*
COC(=O)[C@H](C(C)C)N(Cc1cn(CC2CCCCC2)nn1)S(=O)(=O)c1ccc(F)cc1Br	-1.4	-1.9	-2.0	-0.6	.
COc1cc(NC(=O)c2cc(C3CC3)on2)c(OC)cc1Cl	6.4*	-0.6	0.4	3.6	0.3
COc1cc2c(cc1NC(=O)CSc1nnc(-c3cccnc3)n1-c1ccc(Br)cc1)oc1ccccc12	0.0	-0.1	-1.4	3.1	.
CCn1c(SCC(=O)Nc2ccc(C(C)=O)cc2)nc2nc3c(cc2c1=O)COC(C)(C)C3	1.2	-0.4	-0.8	6.4	2.5
COc1ccc(C(=O)Nc2ccc3ccccc3c2)cc1OC	2.1	1.8	-0.5	11.7*	2.1
CCn1c(SCC(N)=O)nc2cc(S(=O)(=O)N3CCOCC3)ccc21	-0.5	1.0	-1.1	-4.9	-1.8
COc1ccc(C(=O)N/N=C(\C)CC(=O)Nc2ccc(N(C)C)cc2)c(OC)c1	-1.1	-0.3	-0.7	1.8	4.7*
Cc1nc2ccccn2c1C(O)(c1ccccc1)c1ccccc1	-2.6	.	-1.4	-1.0	.
CN(Cc1ccccc1F)C(=O)C1C2C=CC3(CN(Cc4ccccc4)C(=O)C13)O2 (centres undefined)	0.1	0.1	-0.8	-1.3	.
O=C(/C(=C\c1ccccc1)c1nc2ccccc2[nH]1)c1ccc(Cl)cc1	0.9	0.9	-0.3	11.2*	0.1
C[C@H]1[C@@H](OC(=O)Nc2ccc(Br)cc2)CC[C@@]23CCCN2C(=O)CCC[C@@H]13	-2.4	.	-1.6	-1.6	.
Cc1cc(C)c2c(c1)c1nnc(SCCN3CCCCC3)nc1n2C	6.1*	1.5	1.6*	5.8	-2.2
O=C(CN(CCc1ccccc1)S(=O)(=O)c1cccs1)N1CCOCC1	0.1	-0.4	-1.2	1.8	.
c1ccc(Cn2ccc(-c3cnc(-c4ccccc4)s3)n2)cc1	3.4	2.0	0.0	11.8*	0.4
N#CC1=C(SCC(=O)c2ccccc2)NC2=C(C(=O)CCC2)C1c1ccco1 (centres undefined)	2.3	-1.4	-0.6	12.6*	-0.3
C/C(=N/NC(=O)c1ccccn1)c1c[nH]c2ccccc12	5.6	1.7	0.7	11.7*	5.8*

Screens from PubChem.
